High-throughput results as filed in PubChem BioAssay.
SARS PLP yeast – SARS-CoV PLP inhibition in yeast; S. cerevisiae expressing SARS-CoV PLpro, growth rescue; Potency, µM (titrated, usually from 32.9 µM), without a hit: at the top dose activity, positive = growth rescue, actives largely listed as activators; AID 485353; actives 0.19% (n = 330,000); calls by dose curve; also: 0% is about no effect; nearly all actives have a fitted effect of over 55% in size
Pf growth 48h – P. falciparum growth inhibition at 48 hours (one generation); P. falciparum luciferase growth in erythrocytes, 48 h; Potency, µM (titrated, usually from 28.7 µM), without a hit: at the top dose activity change, negative = inhibition, most hits filed as inhibitors; actives 5.9% (n = 310,000); AID 504832; also: % is scaled to controls: 0 for no effect and ±100 for the full control effect
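In quantitative HTS format, infected erythrocytes bearing luciferase-reporter parasites were treated for a single generation at 37 C. Luminescence after adding detection reagent served as the growth measure.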
Sm TGR inh – S. mansoni TGR enzyme inhibition | Q962Y6 | purified TGR, DTNB reduction, TNB absorbance 405 nm | Potency, µM (top dose mostly 114 µM), for the others: at the highest dose activity change, negative = inhibition, usual class: inhibitors | actives 3% (n = 360,000) | AID 485364; also: % is scaled to controls: 0 for no effect and ±100 for the full control effect; nearly all actives have a fitted effect of over 60% in size
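First, TGR (20 nM dispensed) and NADPH were mixed with compound. Second, a 15 min room-temperature incubation followed. Third, further NADPH and then DTNB were added to start the reaction. Finally, TNB absorbance was monitored kinetically.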
Pf growth 96h – P. falciparum growth inhibition at 96 hour, primary screen for plastid delayed-death inhibitors; Potency, µM (doses to about 28.7 µM), for the others: at the highest dose activity change, negative = inhibition, most hits filed as inhibitors; P. falciparum luciferase reporter growth, 96 h; AID 504834; actives 6.9% (n = 320,000); also: % is scaled to controls: 0 for no effect and ±100 for the full control effect
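96 h incubation, 37 C, 5% CO2, of luciferase-reporter P. falciparum-infected RBCs (2% hematocrit, 0.05% parasitemia final) with test compounds; endpoint luminescence.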
Active calls of the source: *; ? = inconclusive; / = not tested or not shown. In the library only some 12% were active in any assay of this set; here they are far more common. Unless noted, calls follow the shape of the dose curve; as a rule, active = well fitted curve in the direction sought with a large enough effect; inconclusive = small, poorly fitted or top-dose-only effect, or another doubt; inactive = no such curve, though single readings can be large; an effect the other way counts as inactive or inconclusive. Potency is read from the fitted curve at half-maximal effect.

SMILES	SARS PLP yeast	Pf growth 48h	Sm TGR inh	Pf growth 96h
COc1cc(C2Nc3cccc4cccc(c34)N2)ccc1OC(C)=O	2.2%	-0.2%	?	/
Oc1[nH]c2ccccc2c1N=Nc1cccc(Cl)c1	-1.5%	96.6%	6.0%	?
CCC/C(C#Cc1ccsc1)=C1/c2ccccc2C(=O)N1c1ccccc1	8.9%	/	/	/
COC(=O)CC1Oc2ccc(F)cc2-n2cc(-c3ccc(C)cc3)nc21 (stereo unspecified)	/	/	-6.3%	/
CCCc1nn2c(=O)cc(COC(=O)c3ccc4c(c3)OCO4)nc2s1	/	/	7.3%	/
COc1cc(CO)c(OC)c([N+](=O)[O-])c1	6.2%	33.8%	-7.7%	53.1%
Cc1ccc2ccc[n+](Cc3ccccc3)c2c1	5.1%	0.415µM*	-3.0%	0.522µM*
OC(C#CCN1CCCC1)(c1ccccc1)c1ccccc1	-1.1%	?	-31.5%	9.53µM*
CC1C(=O)CC(c2ccccc2)NC1c1ccccc1 (stereo unspecified)	13.2%	/	-5.7%	-1.4%
COc1ccc(OC)c(-n2c(=O)[nH]c3cc(C(=O)NCCc4ccc(OC)c(OC)c4)ccc3c2=O)c1	/	/	6.0%	/
COc1ccc(NS(=O)(=O)c2c(F)cccc2F)cc1S(=O)(=O)N1CCOCC1	-2.9%	?	39.8µM*	?
COc1ccc(CCn2c(-c3cc([N+](=O)[O-])cc([N+](=O)[O-])c3)nc3nc4ccccc4nc32)cc1OC	6.1%	12.8%	6.4%	11.8%
Cc1ccc(C)n1-c1ccc(-c2nnco2)cc1	-2.0%	-6.0%	?	11.7µM*
CCOc1ccc(CNC(=O)CS(=O)(=O)c2cccc3nsnc23)cc1	/	/	-16.8%	/
COc1cc(/C=C2\C(=N)N3N=C(S(=O)(=O)CC(C)C)SC3=NC2=O)ccc1OC(=O)c1ccco1	0.0%	-13.1%	-21.7%	?
Cc1cccn2c(CN[C@H]3CCCCNC3=O)c(C(=O)N3CCOCC3)nc12	-1.7%	7.8%	-3.5%	9.28µM*
CC(Oc1ccc(F)cc1)C(=O)Nc1nc(-c2ccccn2)cs1 (stereo unspecified)	/	2.62µM*	-26.8%	2.33µM*
COCC(=O)N1CCCC(CNS(=O)(=O)c2ccc(OC)cc2)C1 (stereo unspecified)	-0.6%	-0.5%	3.9%	10.4µM*
CC1CC(C)CN(C(=O)CCNC(=O)c2ccccc2Cl)C1 (stereo unspecified)	-3.4%	0.928µM*	0.0%	0.465µM*
O=C1Nc2ccccc2C12Nc1ccccc1-c1nc3ccccc3n12 (stereo unspecified)	2.7%	0.738µM*	-10.2%	/
COc1ccc(C(=O)NCc2ccc3[nH]c(C)cc3c2)cc1OC	0.2%	-17.4%	14.1µM*	?
Cc1cc(C)c(NC(=O)c2cc(S(=O)(=O)N3CCC4(CC3)OCCO4)ccc2F)c(C)c1	/	/	-2.0%	/
COC(=O)C1=CNC=C(C(=O)OC)C1c1cccc2ccccc12	-1.1%	11.7µM*	1.3%	6.1%
Cc1cccc(Cn2c(=O)n(Cc3ccc4c(c3)OCO4)c(=O)c3oc4ccccc4c32)c1	/	/	-1.2%	/
COc1ccc(CNC(=O)C2CCN(c3nc(-c4ccccc4)nc4c3CCC4)CC2)cc1	1.2%	1.85µM*	-2.6%	?
SMILES	SARS PLP yeast	Pf growth 48h	Sm TGR inh	Pf growth 96h
Cc1[nH]c2ccccc2c1C1(O)C(=O)N(Cc2ccccc2)c2ccc(Br)cc21 (stereo unspecified)	/	/	-2.6%	/
Fc1ccc(-c2cn(-c3ccccc3)c3[n+]2CCS3)cc1	0.3%	0.928µM*	0.0%	0.415µM*
Cc1ccc(NC(=S)NC2CCN(Cc3ccccc3)CC2)cc1	-22.9%	?	-4.1%	?
CCOC(=O)c1cc2c(=O)n3ccccc3nc2n(CC2CCCO2)c1=NC(=O)c1ccc(F)cc1 (stereo unspecified)	/	/	-1.3%	/
Cc1ccc(CCNC(=O)CN(c2ccc(C)cc2)S(=O)(=O)c2c(C)noc2C)cc1	2.1%	-13.7%	1.0%	?
Cc1noc(C)c1S(=O)(=O)N(CC(=O)NC1CCC(C)CC1)c1ccc(C(C)C)cc1 (stereo unspecified)	-0.1%	10.4µM*	-5.0%	?
O=C(Nc1ccc(F)cc1F)N1CCC(c2nc3ccccc3o2)CC1	-0.1%	12.1%	14.8%	109.6%
O=C(CNC(=O)C12CC3CC(CC(C3)C1)C2)N1CCN(S(=O)(=O)/C=C/c2ccccc2)CC1	24.6%	?	1.6%	9.28µM*
CC(C)(C)c1ccc(-c2nc3c(C#N)c(-c4ccc5c(c4)OCO5)ccn3n2)cc1	3.0%	8.28µM*	2.3%	?
O=S(=O)(NCc1ccccc1)c1ccc(-n2cccn2)cc1	-6.4%	6.9%	14.4%	?
O=C(CN1C(=O)COc2ccccc21)NCCCN1CCc2ccccc2C1	2.6%	-1.8%	-0.4%	-1.8%
O=C(CCc1nnc2ccc(N3CCCCC3)nn12)NCC1CCN(Cc2ccc(F)cc2)CC1	-0.4%	?	-17.6%	10.4µM*
CS(=O)(=O)c1ncc(Cl)c(C(=O)N(Cc2ccc(Cl)cc2)Cc2ccco2)n1	/	/	1.78µM*	/
CCOc1ccc(/C=N/NC(=O)c2ccc(F)cc2)cc1CN1CC2CC(C1)c1cccc(=O)n1C2 (stereo unspecified)	1.4%	5.22µM*	-10.9%	18.2%
Cc1ccn2c(NC3CCCCC3)c(-c3cccc(-c4cccc(Cl)c4)c3)nc2c1	-0.7%	8.28µM*	-1.9%	10.4µM*
CCOC(=O)c1c(C)oc2nc(C)nc(NCC3CCN(Cc4cc(C)ccc4C)CC3)c12	/	/	-10.0%	/
CCOc1ccc(NC(=O)CN(C)C(=O)CN2C(=O)c3ccc([N+](=O)[O-])cc3C2=O)cc1OCC	6.9%	6.6%	-1.7%	15.9%
C#CC[N+](C)(C)CCCCCCCCCCCC	-52.8%	1.47µM*	0.4%	0.37µM*
COc1ccc(CCNC(=O)CCCCCNc2nc(=S)[nH]c3ccccc23)cc1OC	-7.2%	?	7.3%	10.4µM*
COc1ccc(Cl)cc1N1C(=O)c2cccnc2C1=O	0.3%	17.5%	0.8%	20.1%
O=C(COc1ccccc1)Nc1cc(S(=O)(=O)N2CCOCC2)ccc1N1CCCC1	3.3%	?	-13.1%	?
CCOC(=O)C1CCCN(C(=O)c2ccc3nc(-c4ccc(OC)c(OC)c4)c(-c4ccc(OC)c(OC)c4)nc3c2)C1 (stereo unspecified)	2.2%	?	0.0%	35.6%
Cc1ccc(-c2nnn(CC(=O)N(c3ccccc3F)C(C(=O)NCC3CCCO3)c3c[nH]c4ccccc34)n2)cc1 (stereo unspecified)	4.3%	11.7µM*	-1.4%	11.7µM*
COc1ccc2oc(C(=O)Nc3nc(-c4ccccn4)cs3)c(C)c2c1	-3.8%	?	-4.3%	6.57µM*
Cc1cccc(CCn2c(=O)c3ccccc3n(CC(=O)Nc3ccccc3F)c2=O)c1	/	/	-2.0%	/
COc1ccc(-c2oc3ncnc(NCCCN4CCOCC4)c3c2-c2ccc(OC)cc2)cc1	4.3%	5.22µM*	0.6%	81.7%
CNC(=O)/C(C#N)=C/c1c(N(Cc2ccccc2)Cc2ccccc2)nc2c(C)cccn2c1=O	2.3%	13.1µM*	-9.3%	2.94µM*
O=C(CC1CCCC1)Nc1cc(C(F)(F)F)ccc1-n1cncn1	-0.2%	?	-4.1%	-36.5%
